Compound activity (PubChem)
Pf apPOL inh: Pf-apPOL DNA polymerase inhibition | Recombinant Pf-apPOL, molecular beacon fluorescence, 1.5 h | hit rate 0.25% among 210,000 | AID 1794808 | inhibition, % at 10 µM
mHTT-CaM PPI inh: disrupts binding of mutant huntingtin to calmodulin | P42858 | AlphaScreen His-mHTT/GST-CaM binding, luminescence | inhibition, % at 15 µM | hit rate 3.6% among 190,000 | AID 1671202;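 also: 0% = both proteins with DMSO and 100% = one protein alone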
Active calls of the source: *; i = inactive; x = not tested or not shown; ! = not confirmed by another sample. This is a sample that favours compounds with a hit; in the whole collection about 3.5% have one here. Rule as the data show it: active = inhibition above about 50%; inactive = the rest.

SMILES	Pf apPOL inh	mHTT-CaM PPI inh
O=C(O)c1ccc2c(c1)N=C(Cl)c1ccccc1S2	9.0	1.0
COc1ccc(-n2cnc3cc(C(=O)N4CCC5(CC4)OCCO5)ccc32)cc1	-2.1	6.0
COc1ccc2c(c1)C1(CCN(C(=O)c3ccc(Cl)cc3)C1)C(=O)N2C (configuration not stated)	-0.7	17.2
COc1ccc(N2CCN(Cc3ccc(Cl)cc3Cl)CC2)cc1	-5.4	61.0*
CC1N=C(c2ccccc2)c2ccccc2N(CC(=O)Nc2ccc(F)cc2Cl)C1=O (configuration not stated)	-18.9	5.0
COc1cccc(-n2c(/C=C/c3ccc(O)c(O)c3)nc3ccccc3c2=O)c1	-4.2	69.6*
CC12CCC3C(CCC4CC(O)CCC43C)C1CC(=Cc1ccc(C(F)(F)F)cc1)C2=O (configuration not stated)	-0.9	2.4
O=c1oc2ccccc2c(O)c1C(c1cccnc1)c1c(O)c2ccccc2oc1=O	-3.5	6.7
CC1CN(c2ccc(C(F)(F)F)cc2[N+](=O)[O-])CC(C)N1 (configuration not stated)	2.1	-3.0
CN1CCCN(Cc2c[nH]c3ccccc23)CC1	-4.0	-3.8
Cc1ccc(CC2C(=O)N(C)C(=O)N(C)C2=O)s1	-6.1	6.8
O=C(CN1C(=O)c2ccccc2C1=O)Nc1ccc(Cl)cc1C(=O)c1ccccc1Cl	26.8	11.0
COc1cc(C2C3C(=NN2C(C)=O)C2CCN3CC2)cc(OC)c1OC (configuration not stated)	-9.8	-3.0
O=c1c2ccccc2nc(/C=C/c2cccc([N+](=O)[O-])c2)n1-c1ccccn1	91.0*!	2.0
O=C1OC(c2ccc([N+](=O)[O-])cc2)=N/C1=C\N1CC2CC(C1)c1cccc(=O)n1C2 (configuration not stated)	0.5	9.0
N=C1c2ccccc2CN1CC(=O)c1ccc(Cl)cc1	-3.0	3.0
CN1C2CCC1CC(N=Cc1ccccc1)C2 (configuration not stated)	-5.6	x
c1cnc2nc(N3CCNCC3)oc2c1	x	-2.8
O=C(Cc1ccsc1)N1CCCN(C2CCN(Cc3ccc(F)cc3)C2=O)CC1 (configuration not stated)	0.8	39.2
CC(=O)N1N=C2C3CCN(CC3)C2C1c1ccccc1Cl (configuration not stated)	-7.2	-5.7
CCOc1cc(C(c2c(O)c3ccccc3oc2=O)c2c(O)c3ccccc3oc2=O)ccc1O	-9.7	84.0*
Cc1cccc(/C=C/c2nc3ccccc3c(=O)n2-c2cccc(O)c2)c1	-12.3	24.7
O=C1c2ccccc2C(=O)c2ccccc21	3.1	x
c1ccc2c(c1)CCc1c-2[nH]c2ccccc12	-4.8	62.5*
COc1ccc(CC(=O)N2CCC3(C2)C(=O)N(C)c2ccc(OC)cc23)c(Cl)c1 (configuration not stated)	1.5	14.3
SMILES	Pf apPOL inh	mHTT-CaM PPI inh
CN(C)C(=O)Oc1ccc2c(c1)OC(=CC=Cc1ccccc1)C2=O	-4.0	59.0*!
CCN(CC)c1ccc(CC2C(=O)N(C)C(=O)N(C)C2=O)cc1	-1.4	56.7*
c1ccc(Oc2ccc3[nH]cc(CCN4CC4)c3c2)cc1	x	71.9*
O=C(CSCc1nc2ccccc2c(=O)n1-c1ccccc1Cl)Nc1ccccc1	-4.8	10.9
COc1ccccc1CN1CCN(c2ccccc2OC)CC1	-0.8	-0.4
CC(C)CN(CC(C)C)S(=O)(=O)N1CCC(C(=O)N2CCC3(CC2)OCCO3)CC1	-20.4	6.0
CN(C)C(CN)c1cn(C)c2ccccc12 (configuration not stated)	-0.1	69.4*
COc1ccc(C=C2Oc3cc(OC(=O)N(C)C)cc(C)c3C2=O)cc1OC	-5.7	1.2
CC1=C2C3OC(=O)C(C)C3CCC2(C)C=CC1=O (configuration not stated)	-6.1	x
O=Cc1nc2ccccc2n1Cc1ccc(Cl)cc1Cl	-5.7	95.4*
CN(C)c1ccc(CN2CCN(c3ccccc3Cl)CC2)cc1	-7.5	53.1*
CC12CN3CC(C)(CN(C1)C3c1ccncc1)C2=O (configuration not stated)	-4.7	2.0
Cc1cccc(-n2c(/C=C/c3cccnc3)nc3ccccc3c2=O)c1	-9.2	100.2*
O=C1C2CCCN2C(c2cccnc2)N1c1ccc(Cl)c(Cl)c1 (configuration not stated)	-2.2	21.3
COc1ccc(Br)cc1C1N(c2cc(C)on2)C(=O)C2CCCN21 (configuration not stated)	-6.0	6.4
NCCc1c[nH]c2ccccc12	4.3	x
CC(C)C/C(=N\O)c1cn(C)c2ccccc12	x	i
Cc1ccc(-n2cccc2C=C2C(=O)NC(=O)NC2=O)cc1Cl	4.3	80.0*
Cc1ccc(N2CCN(CCc3ccccc3)CC2)cc1	-2.9	14.9
COc1cc(Br)cc(/C=C/[N+](=O)[O-])c1O	-0.8	71.9*
O=C1C=CC(=O)c2c(O)cccc21	96.7*	x
